# Measurements from the supplement of paper PMC8728848.
# About 410 targets per protein were measured; listed, in parts, are those with the strongest signals and a random draw of the rest.
# What was measured:
# Assay in all cases: glycan array binding signal (z-score within array); higher = stronger binding
# Details in all cases: glycan notation: IUPAC condensed, linker removed
# [1] = biological target: Fuc(a1-2)Gal(b1-3)[Fuc(a1-4)]GlcNAc(b1-2)Man(a1-3)[Fuc(a1-2)Gal(b1-3)[Fuc(a1-4)]GlcNAc(b1-2)Man(a1-6)]Man(b1-4)GlcNAc(b1-4)[Fuc(a1-6)]GlcNAc(b1-4)[Fuc(a1-6)]GlcNAc
# Method in brief: (§1)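 Glycan array data came from 3228 arrays in the Consortium for Functional Glycomics database, and only arrays with an available protein sequence were kept. Glycan names were put into IUPAC-condensed notation, and columns mapping to the same glycan were averaged. The binding signal is a within-array Z-score, averaged across arrays of one protein sequence run at different concentrations or buffers and across linkers. A negative Z-score can be read as non-binding.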
# [2] = biological target: Fuc(a1-2)Gal(b1-3)[Fuc(a1-4)]GlcNAc(b1-3)[Gal(b1-4)GlcNAc(b1-6)]Gal(b1-4)Glc
# Method in brief: as §1
# [3] = biological target: Fuc(a1-2)Gal(b1-4)Fuc(a1-3)]GlcNAc(b1-2)Man(a1-3)[Fuc(a1-2)Gal(b1-4)[Fuc(a1-3)]GlcNAc(b1-2)Man(a1-6)]Man(b1-4)GlcNAc(b1-4)GlcNAc
# Method in brief: as §1
# [4] = biological target: Fuc(a1-2)Gal(b1-4)[Fuc(a1-3)]GlcNAc(b1-3)Gal(b1-4)[Fuc(a1-3)]GlcNAc
# Method in brief: as §1
# [5] = biological target: Fuc(a1-2)[Gal(a1-3)]Gal(b1-3)GlcNAc(b1-2)Man(a1-3)[Fuc(a1-2)[Gal(a1-3)]Gal(b1-3)GlcNAc(b1-2)Man(a1-6)]Man(b1-4)GlcNAc(b1-4)[Fuc(a1-6)]GlcNAc
# Method in brief: as §1
# [6] = biological target: Fuc(a1-2)[Gal(a1-3)]Gal(b1-4)GlcNAc(b1-3)[Fuc(a1-2)[Gal(a1-3)]Gal(b1-4)GlcNAc(b1-6)]GalNAc
# Method in brief: as §1
# [7] = biological target: Fuc(a1-2)[GalNAc(a1-3)]Gal(b1-3)GalNAc(b1-3)Gal(a1-4)Gal(b1-4)Glc
# Method in brief: as §1
# [8] = biological target: Fuc(a1-2)[GalNAc(b1-3)]Gal
# Method in brief: as §1
# [9] = biological target: Fuc(a1-3)[Gal(b1-4)]GlcNAc(b1-3)Gal(b1-4)[Fuc(a1-3)]GlcNAc
# Method in brief: as §1
# Fuc(b1-3)GlcNAc = biological target: Fuc(b1-3)GlcNAc
# Method in brief: as §1
# [10] = biological target: Gal(a1-3)Gal(b1-3)[Fuc(a1-4)]GlcNAc(b1-2)Man(a1-3)[Gal(a1-3)Gal(b1-3)[Fuc(a1-4)]GlcNAc(b1-2)Man(a1-6)]Man(b1-4)GlcNAc(b1-4)GlcNAc
# Method in brief: as §1
# [11] = biological target: Gal(a1-3)[Gal(a1-4)]Gal(b1-4)GlcNAc
# Method in brief: as §1
# [12] = biological target: Gal(b1-3)GlcNAc(b1-3)Gal(b1-4)GlcNAc(b1-2)Man(a1-3)[Gal(b1-3)GlcNAc(b1-3)Gal(b1-4)GlcNAc(b1-2)Man(a1-6)]Man(b1-4)GlcNAc(b1-4)GlcNAc
# Method in brief: as §1
# [13] = biological target: Gal(b1-3)[Fuc(a1-4)]GlcNAc(b1-2)Man(a1-3)[Gal(b1-3)[Fuc(a1-4)]GlcNAc(b1-2)Man(a1-6)]Man(b1-4)GlcNAc(b1-4)[Fuc(a1-6)]GlcNAc
# Method in brief: as §1
# [14] = biological target: Gal(b1-3)[GlcNAc(b1-6)]GalNAc
# Method in brief: as §1
# [15] = biological target: Gal(b1-4)GalNAc(a1-3)[Fuc(a1-2)]Gal(b1-4)GlcNAc
# Method in brief: as §1
# [16] = biological target: Gal(b1-4)GlcNAc(b1-2)Man(a1-3)[Gal(b1-4)GlcNAc(b1-2)Man(a1-6)]Man(b1-4)GlcNAc(b1-4)[Fuc(a1-6)]GlcNAc
# Method in brief: as §1
# [17] = biological target: Gal(b1-4)GlcNAc(b1-2)[Gal(b1-4)GlcNAc(b1-6)]Man(a1-6)[Gal(b1-4)GlcNAc(b1-2)Man(a1-3)]Man(b1-4)GlcNAc(b1-4)[Fuc(a1-6)]GlcNAc
# Method in brief: as §1
# [18] = biological target: Gal(b1-4)GlcNAc(b1-3)Gal(b1-4)GlcNAc
# Method in brief: as §1
# [19] = biological target: Gal(b1-4)GlcNAc(b1-3)Gal(b1-4)GlcNAc(b1-2)Man(a1-3)[Gal(b1-4)GlcNAc(b1-3)Gal(b1-4)GlcNAc(b1-2)Man(a1-6)]Man(b1-4)GlcNAc(b1-4)GlcNAc
# Method in brief: as §1
# [20] = biological target: Gal(b1-4)GlcNAc(b1-3)Gal(b1-4)GlcNAc(b1-3)Gal(b1-4)GlcNAc(b1-3)Gal(b1-4)GlcNAc(b1-3)Gal(b1-4)GlcNAc(b1-3)Gal(b1-4)GlcNAc(b1-2)Man(a1-3)[Gal(b1-4)GlcNAc(b1-3)Gal(b1-4)GlcNAc(b1-3)Gal(b1-4)GlcNAc(b1-3)Gal(b1-4)GlcNAc(b1-3)Gal(b1-4)GlcNAc(b1-3)Gal(b1-4)GlcNAc(b1-2)Man(a1-6)]Man(b1-4)GlcNAc(b1-4)GlcNAc
# Method in brief: as §1
# [21] = biological target: Gal(b1-4)GlcNAc(b1-3)Gal(b1-4)GlcNAc(b1-3)[Gal(b1-4)GlcNAc(b1-3)Gal(b1-4)GlcNAc(b1-6)]GalNAc
# Method in brief: as §1
# [22] = biological target: Gal(b1-4)GlcNAc(b1-3)GalNAc
# Method in brief: as §1
# Gal3S6S(b1-4)GlcNAc6S = biological target: Gal3S6S(b1-4)GlcNAc6S
# Method in brief: as §1
# GalNAc(a1-3)GalNAc = biological target: GalNAc(a1-3)GalNAc
# Method in brief: as §1
# GalNAc3S(b1-4)GlcNAc3S = biological target: GalNAc3S(b1-4)GlcNAc3S
# Method in brief: as §1
# GalNAc4S6S(b1-4)GlcNAc = biological target: GalNAc4S6S(b1-4)GlcNAc
# Method in brief: as §1
# Glc(a1-6)Glc(a1-6)Glc = biological target: Glc(a1-6)Glc(a1-6)Glc
# Method in brief: as §1
# GlcA(b1-6)Gal = biological target: GlcA(b1-6)Gal
# Method in brief: as §1
# [23] = biological target: GlcA3S(b1-3)Gal(b1-4)GlcNAc(b1-3)Gal(b1-4)Glc
# Method in brief: as §1
# [24] = biological target: GlcNAc(a1-4)Gal(b1-4)GlcNAc(b1-3)Gal(b1-4)GlcNAc
# Method in brief: as §1
# [25] = biological target: GlcNAc(b1-3)Gal(b1-4)GlcNAc
# Method in brief: as §1
# [26] = biological target: GlcNAc(b1-3)Gal(b1-4)GlcNAc(b1-2)Man(a1-3)[GlcNAc(b1-3)Gal(b1-4)GlcNAc(b1-2)Man(a1-6)]Man(b1-4)GlcNAc(b1-4)[Fuc(a1-6)]GlcNAc
# Method in brief: as §1
# [27] = biological target: GlcNAc(b1-3)Gal(b1-4)GlcNAc(b1-3)Gal(b1-4)GlcNAc(b1-2)Man(a1-3)[GlcNAc(b1-3)Gal(b1-4)GlcNAc(b1-3)Gal(b1-4)GlcNAc(b1-2)Man(a1-6)]Man(b1-4)GlcNAc(b1-4)GlcNAc
# Method in brief: as §1
# [28] = biological target: GlcNAc(b1-3)Gal(b1-4)GlcNAc(b1-3)Gal(b1-4)GlcNAc(b1-3)Gal(b1-4)GlcNAc(b1-2)Man(a1-3)[GlcNAc(b1-3)Gal(b1-4)GlcNAc(b1-3)Gal(b1-4)GlcNAc(b1-3)Gal(b1-4)GlcNAc(b1-2)Man(a1-6)]Man(b1-4)GlcNAc(b1-4)[Fuc(a1-6)]GlcNAc
# Method in brief: as §1
# Kdn(a2-3)Gal(b1-4)GlcNAc = biological target: Kdn(a2-3)Gal(b1-4)GlcNAc
# Method in brief: as §1
# Neu5Ac(a2-3)Gal = biological target: Neu5Ac(a2-3)Gal
# Method in brief: as §1
# [29] = biological target: Neu5Ac(a2-3)Gal(b1-3)GalNAc(b1-3)Gal(a1-4)Gal(b1-4)Glc
# Method in brief: as §1
# [30] = biological target: Neu5Ac(a2-3)Gal(b1-3)GlcNAc(b1-3)Gal(b1-4)GlcNAc
# Method in brief: as §1
# [31] = biological target: Neu5Ac(a2-3)Gal(b1-3)GlcNAc(b1-6)GalNAc
# Method in brief: as §1
# [32] = biological target: Neu5Ac(a2-3)Gal(b1-4)GlcNAc(b1-3)Gal(b1-4)GlcNAc(b1-3)GalNAc
# Method in brief: as §1
# [33] = biological target: Neu5Ac(a2-3)Gal(b1-4)[Fuc(a1-3)]GlcNAc
# Method in brief: as §1
# [34] = biological target: Neu5Ac(a2-3)Gal(b1-4)[Fuc(a1-3)]GlcNAc(b1-3)Gal(b1-4)[Fuc(a1-3)]GlcNAc(b1-3)Gal(b1-4)[Fuc(a1-3)]GlcNAc
# Method in brief: as §1
# [35] = biological target: Neu5Ac(a2-3)Gal(b1-4)[Fuc(a1-3)]GlcNAc(b1-3)GalNAc
# Method in brief: as §1
# [36] = biological target: Neu5Ac(a2-3)[Neu5Ac(a2-6)]GalNAc
# Method in brief: as §1
# [37] = biological target: Neu5Ac(a2-6)Gal(b1-4)GlcNAc(b1-2)Man
# Method in brief: as §1
# [38] = biological target: Neu5Ac(a2-6)Gal(b1-4)GlcNAc(b1-2)Man(a1-3)[Gal(b1-4)GlcNAc(b1-2)Man(a1-6)]Man(b1-4)GlcNAc(b1-4)GlcNAc
# Method in brief: as §1
# [39] = biological target: Neu5Ac(a2-8)Neu5Ac(a2-3)Gal(b1-3)GalNAc(b1-4)[Neu5Ac(a2-3)]Gal(b1-4)Glc
# Method in brief: as §1
# [40] = biological target: Neu5Ac(a2-8)Neu5Ac(a2-3)[Gal(b1-3)GalNAc(b1-4)]Gal(b1-4)Glc
# Method in brief: as §1
# [41] = biological target: Neu5Ac(a2-8)Neu5Ac(a2-8)Neu5Ac(a2-8)Neu5Ac(a2-3)[GalNAc(b1-4)]Gal(b1-4)Glc
# Method in brief: as §1
binder,measurement,setting,value
"XTP3-B-MRH1 (Homo sapiens), Q96DZ1 (protein) LLEPLFKQSSCSYRIESYWTYEVCHGKHIRQYHEEKETGQKINIHEYYLGNMLAKNLLFEKEREAEEKEKSNEIPTKNIEGQMTPYYPVGMGNGTPCSLKQNRPRSSTVMYICHPESKHEILSVAEVTTCEYEVVILTPLLCSHPKYRFRA",glycan array binding signal (z-score),[1],0.479
same,glycan array binding signal (z-score),[2],0.735
same,glycan array binding signal (z-score),[3],3.43
same,glycan array binding signal (z-score),[4],0.249
same,glycan array binding signal (z-score),[5],-0.029
same,glycan array binding signal (z-score),[6],0.358
same,glycan array binding signal (z-score),[7],-0.49
same,glycan array binding signal (z-score),[8],-1.01
same,glycan array binding signal (z-score),[9],4.25
same,glycan array binding signal (z-score),Fuc(b1-3)GlcNAc,0.382
same,glycan array binding signal (z-score),[10],-0.237
same,glycan array binding signal (z-score),[11],-0.853
same,glycan array binding signal (z-score),[12],0.941
same,glycan array binding signal (z-score),[13],-0.731
same,glycan array binding signal (z-score),[14],-0.389
same,glycan array binding signal (z-score),[15],-0.41
same,glycan array binding signal (z-score),[16],-0.184
same,glycan array binding signal (z-score),[17],1.61
same,glycan array binding signal (z-score),[18],2.97
same,glycan array binding signal (z-score),[19],3.79
same,glycan array binding signal (z-score),[20],0.082
same,glycan array binding signal (z-score),[21],1.07
same,glycan array binding signal (z-score),[22],-0.205
same,glycan array binding signal (z-score),Gal3S6S(b1-4)GlcNAc6S,-0.392
same,glycan array binding signal (z-score),GalNAc(a1-3)GalNAc,3.12
same,glycan array binding signal (z-score),GalNAc3S(b1-4)GlcNAc3S,3.07
same,glycan array binding signal (z-score),GalNAc4S6S(b1-4)GlcNAc,-0.682
same,glycan array binding signal (z-score),Glc(a1-6)Glc(a1-6)Glc,-0.837
same,glycan array binding signal (z-score),GlcA(b1-6)Gal,0.841
same,glycan array binding signal (z-score),[23],-0.47
same,glycan array binding signal (z-score),[24],-0.549
same,glycan array binding signal (z-score),[25],-0.824
same,glycan array binding signal (z-score),[26],-0.235
same,glycan array binding signal (z-score),[27],2.48
same,glycan array binding signal (z-score),[28],4.18
same,glycan array binding signal (z-score),Kdn(a2-3)Gal(b1-4)GlcNAc,-0.086
same,glycan array binding signal (z-score),Neu5Ac(a2-3)Gal,-0.797
same,glycan array binding signal (z-score),[29],-0.636
same,glycan array binding signal (z-score),[30],0.189
same,glycan array binding signal (z-score),[31],-0.811
same,glycan array binding signal (z-score),[32],3.41
same,glycan array binding signal (z-score),[33],-0.083
same,glycan array binding signal (z-score),[34],-0.381
same,glycan array binding signal (z-score),[35],2.68
same,glycan array binding signal (z-score),[36],0.205
same,glycan array binding signal (z-score),[37],1.44
same,glycan array binding signal (z-score),[38],-0.887
same,glycan array binding signal (z-score),[39],-1.01
same,glycan array binding signal (z-score),[40],2.49
same,glycan array binding signal (z-score),[41],1.37
